A selection: hits, their analogues and other compounds. The true share with any hit is near 21%.
CHX counter: affects cycloheximide protein synthesis inhibition readout, counter-screen | cell reporter, cycloheximide protein synthesis inhibition counterscreen | max response, % | hit rate 12% among 300,000 | AID 2314; in the data active = max response mostly above about 13%, no sharp cut-off; inactive = mostly below about 14%; also: read at 38.3 µM for the half of the compounds with a filed dose; 0% is about no effect
Pf growth 48h: P. falciparum growth inhibition at 48 hours (one generation); P. falciparum luciferase growth in erythrocytes, 48 h; Potency, µM (doses to about 28.7 µM), for inactives: at the top dose activity change, negative = inhibition, hits mostly inhibitors; hit rate 5.9% among 310,000; also: potency is read from the fitted curve at half-maximal effect; % is scaled to controls: 0 for no effect and ±100 for the full control effect
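In quantitative HTS format, infected erythrocytes bearing luciferase-reporter parasites were treated for a single generation at 37 C. Luminescence after adding detection reagent served as the growth measure.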
HCMV inh: blocks human cytomegalovirus replication. AID 1259415. HFF cells, HCMV-luciferase reporter, 72 h; stronger effect = lower value. activity change, negative = inhibition, % at 57.5 µM. hit rate 4.5% among 410,000; in the data active = activity change below about -60%; inconclusive = no clear call, values can overlap the other calls; inactive = above about -39%; also: % is scaled to controls: 0 for no effect and ±100 for the full control effect
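Two-dose cell screen: HFF monolayers treated with compounds and infected with luciferase-expressing HCMV at 1 PFU/cell, 72 h at 37C, then lysed for luciferase measurement.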
Shiga inhibitor: Shiga toxin inhibition | Vero cells, Shiga toxin protein synthesis inhibition reporter | inhibition, % at 38.7 µM | hit rate 9.2% among 290,000 | AID 2315; in the data active = inhibition mostly above about 28%, no sharp cut-off; inactive = mostly below about 43%; also: 0% is about no effect
Pf growth 96h: P. falciparum growth inhibition at 96 hours; hit rate 6.9% among 320,000; AID 504834; Potency, µM (doses to about 28.7 µM), inactives show at the highest dose activity change, negative = inhibition, hits mostly inhibitors; P. falciparum luciferase reporter growth, 96 h; also: potency is read from the fitted curve at half-maximal effect; % is scaled to controls: 0 for no effect and ±100 for the full control effect
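Two parasite generations (96 h, 37 C, 5% CO2) of compound exposure in infected erythrocytes (0.05% parasitemia, 2% hematocrit). Luciferase-reporter P. falciparum; decreased luminescence indicates inhibited growth, aimed at apicoplast-acting delayed death.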
HCV inh: HCV inhibition; Huh7.5.1 HCVcc-Cre infection, luciferase reporter, 44 h; Potency, µM (doses to about 41.8 µM), for inactives: top-dose activity change, negative = inhibition, hits mostly inhibitors; hit rate 3.4% among 340,000; also: potency is read from the fitted curve at half-maximal effect; % is scaled to controls: 0 for no effect and ±100 for the full control effect
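Seed cells (1,000/well) for 4 h; treat with compound and infect with HCVcc-Cre, moi about 0.5. Incubate 44 h, then detect luciferase activity.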
Active calls of the source: *; i = inactive; ? = inconclusive; . = no result shown. Unless noted, calls follow the shape of the dose curve; as a rule, active = well fitted inhibition curve with a large enough effect; inconclusive = small, poorly fitted or top-dose-only effect, or another doubt; inactive = no such curve, though single readings can be large or run the other way.

SMILES	CHX counter	Pf growth 48h	HCMV inh	Shiga inhibitor	Pf growth 96h	HCV inh
COc1cc(NC(=O)c2cc([N+](=O)[O-])ccc2NC(=O)CNCc2ccccn2)cc(OC)c1	-6.9	?	28.9	-7.2	-25.2%	-13.6%
S=c1[nH]cnc2scc(-c3ccccc3)c12	-1.1	?	-77.4*	-4.2	0.329µM*	-4.2%
CC(CNC(=O)CCn1ccc2cc(S(=O)(=O)N3CCCC3)ccc21)c1ccccc1 (stereo not drawn)	-3.0	?	49.1	-2.6	11.7µM*	-25.8%
CS(=O)(=O)N(CC(=O)Nc1ccc2c(c1)OCO2)Cc1ccccc1	12.7*	-1.5%	16.1	28.0	-6.7%	-17.7%
CC1CCCC(NC(=O)c2cn(C)c3ccc(S(=O)(=O)N4CCCC4)cc3c2=O)C1C (stereo not drawn)	0.4	?	12.4	9.7	7.4%	1.0%
CC1Cc2cc(S(=O)(=O)N3CCN(C)CC3)ccc2N1C(=O)C1CC1 (stereo not drawn)	14.4	?	-14.3	9.2	5.86µM*	12.5%
Cc1ccc(C(=O)c2sc3c(c2N)c(=O)[nH]c(=O)n3CCc2ccccc2)cc1	0.4	?	-12.5	-14.3	9.28µM*	-12.3%
COc1cc(OC)c(NC(=O)CCCn2nc(C)c3c(C)n(-c4ccccc4)nc3c2=O)cc1Cl	.	.	-9.6	.	.	.
S=C=Nc1cccc(C2(N3CCCCC3)CCCCC2)c1	.	2.62µM*	?	.	1.65µM*	?
Cc1ccc(O)c(C2=Nc3ccccc3C2(C)C)c1	48.9*	118.4%	-13.2	89.0*	42.3%	?
O=C(CCNC(=O)c1ccc(Cl)cc1)Nc1cccc(S(=O)(=O)N2CCCCC2)c1	.	?	-21.6	.	?	-22.4%
C[C@H]1[C@@H](NS(=O)(=O)c2ccc(C#N)cc2)CC[C@@]23CCCN2C(=O)CCC[C@@H]13	.	.	6.2	.	.	.
C[C@H]1CN([C@@H](C)CO)C(=O)c2cc(NC(=O)NC3CCCCC3)ccc2O[C@H]1CN(C)C(=O)Nc1ccc(C(F)(F)F)cc1	.	.	78.7	.	.	5.3%
Cc1oc(-c2ccccc2F)nc1CS(=O)CC(=O)NC(C)C (stereo not drawn)	.	.	9.2	.	.	.
Cc1c(/C=N/NC(=O)C(NC(=O)c2ccc3c(c2)OCO3)C(C)C)c2ccccc2n1C (stereo not drawn)	-3.9	-4.0%	-80.2*	10.7	-14.6%	11.2µM*
CCC(=O)N(C)C[C@H]1Oc2cc(-c3cccnc3)ccc2S(=O)(=O)N([C@H](C)CO)C[C@H]1C	.	.	-1.4	.	.	.
CCOc1c(Br)cc(C2CC(=O)Nc3cc(OC)c(OC)cc32)cc1OC (stereo not drawn)	0.5	?	13.4	-8.4	161.5%	?
O=C(c1ccc(Cn2c(=S)[nH]c3ccc(Br)cc3c2=O)cc1)N1CCN(C2CCCCC2)CC1	-7.6	?	-3.7	-5.6	?	?
Cc1ccc(C(=O)NCc2ccccc2)cc1Br	17.1*	18.2%	0.8	24.1	?	?
Cc1ccc(C)c(-c2nnc(NC(=O)C3=COCCO3)o2)c1	.	-28.0%	24.8	.	-10.8%	3.6%
CCOC(=O)C1=C(COC(=O)CSc2ccc(C)cc2)NC(=O)NC1C (stereo not drawn)	.	-12.3%	33.5	.	-7.3%	-10.2%
O=C(Nc1ccc(S(=O)(=O)Nc2ccccc2F)cc1)N1CCCCC1	15.8	25.5%	19.3	-11.0	?	-17.3%
O=C1NC(=Nc2ccc(Cl)cc2)/C(=C/c2ccco2)S1	8.1	?	-80.0*	14.2	?	?
CCN1CCN(C(=O)c2cc(COc3ccc(C(C)=O)cc3OC)on2)CC1	42.7*	46.3%	128.6	75.0*	-6.6%	3.3%
COc1ccc(-c2oc3c(c2C(=O)OCCO)C(OCCO)CCC3)cc1 (stereo not drawn)	.	.	-14.8	.	.	.
SMILES	CHX counter	Pf growth 48h	HCMV inh	Shiga inhibitor	Pf growth 96h	HCV inh
Cc1ccccc1NC(=O)CSc1nc2ccc(NC(=O)c3ccccc3)cc2s1	.	.	-4.6	.	.	.
CN(C)Cc1c(O)c(Cl)cc2c3c(c(=O)oc12)CCCC3	-4.3	.	-17.5	-8.3	-20.8%	-6.8%
COc1ccc(S(=O)(=O)N2CCN(c3ccccn3)CC2)c(OC)c1	2.1	15.7%	-37.3	-5.8	4.65µM*	3.4%
CC(C)c1ccc(NC(=O)CN2C(=O)C3(SCC(=O)N3c3ccc(F)cc3)c3ccccc32)cc1 (stereo not drawn)	.	.	-23.4	.	.	.
Cc1ccc(C)c(NC(=O)c2cc3ccccn3n2)c1	26.8*	112.2%	-14.8	99.2*	32.9%	9.0%
C[N+]1(CCC(=O)c2ccccc2)CCCCC1	-2.9	?	-4.6	-11.7	?	24.7%
CCCCCCn1c(O)c(/C=N/N2CCCCCC2)c(=O)[nH]c1=O	-2.3	4.3%	-64.2*	6.7	?	-12.6%
COc1cc(/C=N/Nc2nc3ccccc3o2)cc(OC)c1O	25.2	6.9%	-21.7	42.3	.	?
Cc1cc2c(c(=O)o1)C(c1ccc([N+](=O)[O-])o1)C(C#N)=C(N)O2 (stereo not drawn)	2.2	1.8%	-39.8	-1.9	9.2%	14.3%
CCc1nn2c(=O)cc(COC(=O)C(CC)c3ccccc3)nc2s1 (stereo not drawn)	.	.	-13.5	.	.	.
O=C(O)CCC(=O)Nc1ccccc1C(=O)NCCc1ccccc1	44.8*	60.3%	71.5	72.6*	125.5%	22.7%
Cc1ccccc1CNC(=O)Nc1cccs1	50.8*	83.6%	15.8	66.0*	-17.0%	?
COc1ccccc1CNC(=O)c1cc2c(-c3ccc(Cl)cc3)nn(C)c2s1	.	.	63.0	.	.	.
CCN(CC(=O)Nc1ccc2c(c1)OCCO2)C(=O)c1ccc(S(=O)(=O)N(C)C)cc1	.	-6.9%	-24.8	.	44.1%	1.2%
COc1cccc(NC(=O)Nc2cc(C(=O)O)ccc2C)c1	-3.1	28.5%	1.0	-3.7	i	22.3%
COc1cccc(C(=O)Nc2ccc(S(=O)(=O)NCc3ccco3)cc2)c1	20.2	-3.9%	40.8	75.9	.	25.1µM*
O=c1[nH]c(SCc2ccccc2)nc2c1CCCC2	.	.	-3.3	.	.	.
Cc1nn2cc(-c3ccc(-c4ccccc4)cc3)nc2s1	25.7*	195.1%	8.3	48.9	383.3%	-13.3%
CCOc1ccccc1NC(=O)Cn1nnc2sc3c(c2c1=O)CCC(C(C)(C)C)C3 (stereo not drawn)	.	.	-7.1	.	.	.
COC(=O)c1ccc(CC(C(=O)c2ccccc2)N(C)C)cc1 (stereo not drawn)	47.9*	.	44.7	107.2*	?	2.9%
O=C(N/N=C/c1ccc(-c2ccc(S(=O)(=O)Nc3ncccn3)cc2)o1)c1cc2ccccc2cc1O	-3.2	?	-101.4*	-4.8	.	-8.5%
O=C(OCc1ccccc1C(F)(F)F)c1ccc(Br)c(S(=O)(=O)N2CCOCC2)c1	.	.	-7.4	.	.	-27.2%
Cn1c(SCC(=O)NC2CCCCC2)nnc1-c1ccncc1	-3.2	31.9%	6.9	-11.3	?	8.0%
CC(C)(C)OC(=O)[C@H](Cc1ccccc1)NC(=O)c1nc[nH]c1C(=O)N1CCN(C(=O)OC(C)(C)C)CC1	-3.7	?	-9.0	-8.6	9.28µM*	?
CC(C)(C)c1cc(Cl)c(O)c(NC(=S)NC(=O)c2cccnc2)c1	11.7	?	-95.3*	2.9	-28.1%	?
COc1ccc(NC(C)=O)cc1NC(=O)C1CCN(C(=O)Nc2ccccc2)CC1	.	-8.9%	-6.9	.	-1.0%	0.5%
Cn1cc(C(=O)NCCN2CCN(c3cccc(Cl)c3)CC2)c2c3ccccc3n(C)c2c1=O	-2.5	1.04µM*	-7.5	5.1	?	0.7%
S=C(Nc1ccc(Br)cc1)N1CCCC1	27.0*	47.4%	112.6	24.2	81.1%	3.1%

Compound activity as filed in PubChem.
